HTT-AS act: Primary qHTS for Identification of Small Molecule Activators of Huntingtin-Antisense Promoter Activity. HEK293 HTT-AS promoter firefly luciferase reporter, 24 h; response scale: percent change from vehicle, -100% = no light. Potency, µM (highest dose often 57.5 µM), most hits filed as activators. actives 0.24% (n = 48,000); note: nearly all actives have a fitted effect of over 55% in size
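HEK293 cells carrying firefly luciferase reporters were seeded at 2,500 per well in Opti-MEM and cultured for 24 h. They were then treated with compounds at up to 57.5 uM final for 24 h at 37 degrees C before Dual-Glo luminescence readout.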
HTT promoter inh: Primary qHTS for Identification of Small Molecule Inhibitors of Huntingtin Promoter Activity; HEK293 HTT promoter firefly luciferase reporter, 24 h; Potency, µM (highest dose often 57.5 µM), usual class: inhibitors; actives 0.93% (n = 48,000); note: nearly all actives have a fitted effect of over 50% in size
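HEK293 cells carrying firefly luciferase reporters were seeded at 2,500 per well in Opti-MEM and cultured for 24 h. They were then treated with compounds at up to 57.5 uM final for 24 h at 37 degrees C before Dual-Glo luminescence readout.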
DRV1 agonist: qHTS for Agonists of Human Resolvin D1 Receptor DRV1; CHO-K1 GPR32 beta-arrestin PathHunter luminescence, 90 min; zero percent set by DMSO-only wells; activation, % at 76.9 µM; Probable G-protein coupled receptor 32 (Homo sapiens), O75388; AID 1346428, 2018; actives 2.5% (n = 48,000);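 active = activation of at least 60% and not above a set upper limit, about 1 call in 100 departs from these limits; inconclusive = activation of 40% to 60%, or above that upper limit; inactive = activation under 40%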
Target sequence (O75388 whole entry, looked up): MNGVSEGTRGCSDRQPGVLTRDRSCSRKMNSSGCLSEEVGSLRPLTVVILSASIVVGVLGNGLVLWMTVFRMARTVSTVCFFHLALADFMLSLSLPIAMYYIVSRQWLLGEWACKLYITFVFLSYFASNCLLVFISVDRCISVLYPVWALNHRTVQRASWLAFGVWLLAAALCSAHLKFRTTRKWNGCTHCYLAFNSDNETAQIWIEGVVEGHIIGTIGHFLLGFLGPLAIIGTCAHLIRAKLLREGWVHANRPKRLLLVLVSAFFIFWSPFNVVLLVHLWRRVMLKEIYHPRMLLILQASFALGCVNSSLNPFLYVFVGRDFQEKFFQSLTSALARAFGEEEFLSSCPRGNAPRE
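Step 1: seed CHO-K1 GPR32 beta-arrestin cells, 2,500/well, overnight at 37 °C. Step 2: add compounds, 90 min at 37 °C. Step 3: detection reagent, 1 h ambient, then luminescence.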
OvCa metastasis: Primary qHTS assay for Inhibitors of ovarian cancer metastasis using an organotypic tumor microenvironment (TME) model; actives 0.1% (n = 46,000); AID 1963576, 2024; SKOV3ip1-GFP adhesion/invasion on 3D omental model, fluorescence; Potency, µM (series often up to 45.8 µM), actives largely listed as inhibitors; note: nearly all actives have a fitted effect of over 65% in size
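Adhesion/invasion was scored as fixed GFP-labeled SKOV3ip1 cell counts (488/509 nm), normalized to DMSO and tomatine controls. Cancer cells in serum-free medium, with four compound doses (0.36-46 umol/L), sat 2 hr at RT then 16 hr at 37 C on a 48 hr fibroblast/mesothelial/ECM culture.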
NTMT1 inh: Primary qHTS for Inhibitors of N-terminal methyltransferase 1 (NTMT1): MTaseGlo Assay | N-terminal Xaa-Pro-Lys N-methyltransferase 1 (Homo sapiens), Q9BV86 | NTMT1 MTase-Glo SAH luminescence, purified enzyme | actives 2.5% (n = 59,000) | AID 1645870, 2021 | Potency, µM (titrated, usually from 114 µM), actives largely listed as inhibitors; note: nearly all actives have a fitted effect of over 65% in size
Target sequence (Q9BV86 whole entry, looked up): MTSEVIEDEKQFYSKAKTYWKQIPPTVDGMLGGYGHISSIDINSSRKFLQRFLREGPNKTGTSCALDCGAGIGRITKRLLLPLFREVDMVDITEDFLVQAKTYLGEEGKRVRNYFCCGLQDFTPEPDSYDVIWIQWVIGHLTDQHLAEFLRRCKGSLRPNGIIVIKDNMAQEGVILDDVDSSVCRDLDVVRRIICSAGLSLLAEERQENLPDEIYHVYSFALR
Large screens that a line does not name were inactive; ! = not confirmed by another sample. Most compounds without a hit are left out; they make up all but 4.5% or so of the library. Unless noted, calls come from the whole dose curve; as a rule, active = well fitted curve in the direction sought with a large enough effect; inconclusive = small, poorly fitted or top-dose-only effect, or another doubt; inactive = no such curve, though single readings can be large; an effect the other way counts as inactive or inconclusive.

Cc1ccc(NS(=O)(=O)c2ccc3[nH]c4c(c3c2)CCCCCC4)cc1Cl	HTT promoter inh inconclusive, OvCa metastasis inconclusive
CCOc1ccccc1NC(=O)CSc1nc2ccccc2c2nc(CCn3cncc3C)nn12	DRV1 agonist 97, OvCa metastasis inconclusive, NTMT1 inh inconclusive
CC1=C(C(=O)OC2CCCC2)C(c2ccccc2Cl)CC(=O)N1 (stereo not given)	HTT promoter inh inconclusive, NTMT1 inh inconclusive
Cc1ccc(S(=O)(=O)Nc2ccc3nc(-c4ccc(F)cc4)oc3c2)cc1	DRV1 agonist 66
Cc1ccc(CNC(=O)c2c(C)oc3ncnc(N4CCOCC4)c23)cc1	none
Cc1nc2ccccc2c(=O)n1-c1ccc(NC(=O)c2ccccc2[N+](=O)[O-])cc1	DRV1 agonist 67.9
COc1ccc(C(=O)N2CCN(c3nc4c(OC)cccc4s3)CC2)cc1OC	HTT promoter inh 28µM
Cc1ccc(S(=O)(=O)CCC(=O)N2CCN(c3nc4c(C)c(Cl)ccc4s3)CC2)cc1	none
Cc1ccc(NC(=O)Nc2ccccc2OCc2cc(=O)n3ccccc3n2)c(Cl)c1	none
O=C1NC(=O)/C(=C/c2ccc3c(c2)OC(F)(F)O3)S1	none (no result: HTT-AS act, HTT promoter inh, OvCa metastasis)
COc1ccc(NC(=O)Cn2c(=O)c3cc(Cl)ccc3n3nncc23)cc1	none
CC(=O)c1ccc(NC(=O)c2nn(C)c3c2CS(=O)(=O)c2ccccc2-3)cc1	none
Cc1ccc(SCc2nc(-c3ccc(C(=O)NCc4ccc(Cl)cc4)cc3)oc2C)cc1	none
COc1cc(NC(=O)c2cccc3c2C(=O)N(C2CCCCC2)C3)cc(OC)c1	none
CCOC(=O)c1cnc2c(ccc3ccccc32)c1Nc1ccc(OC)c(OC)c1	HTT promoter inh inconclusive
O=c1[nH]cnc2nc[nH]c12	DRV1 agonist 82, NTMT1 inh 22µM (no result: OvCa metastasis)
Cc1ccc(NS(=O)(=O)c2ccc3c(c2)CC(C)N3C(=O)C2CCC2)cc1Cl (stereo not given)	none (no result: HTT-AS act, HTT promoter inh, NTMT1 inh)
Cc1ccc(Cn2c(SCc3ccc(C(=O)N4CCCCCC4)cc3)nc3ccncc32)cc1	HTT promoter inh 32µM
COc1ccccc1NC(=O)N1CC(=O)Nc2sc3c(c2C1c1ccccc1)CCCC3 (stereo not given)	none
O=C(CCCn1c(=O)[nH]c2ccsc2c1=O)N1CCN(c2cccc(C(F)(F)F)c2)CC1	HTT promoter inh inconclusive, DRV1 agonist 92
COCCCNC(=O)Cn1c(=O)n(-c2ccc(Cl)cc2)c(=O)c2c3c(sc21)CCCCC3	DRV1 agonist 60.1
Cc1ccc(C(=O)/C=C/c2cn(CC(O)CN3CCCCCC3)c3ccccc23)cc1 (stereo not given)	OvCa metastasis inconclusive, NTMT1 inh inconclusive
COc1ccc(NC(=O)c2ccco2)cc1NC(=O)COc1ccccc1Cl	HTT promoter inh inconclusive, DRV1 agonist 64
CN(c1ccc(F)cc1)S(=O)(=O)N1CCCC(C(=O)NCc2ccccc2Cl)C1 (stereo not given)	HTT promoter inh inconclusive
Cc1ccc(-n2nc3c(=O)n(C(C)C(=O)NCc4ccc(OC(C)C)cc4)nc(C)c3c2C)cc1 (stereo not given)	HTT promoter inh 7.1µM
CC(=O)c1ccc(N2CCN(S(=O)(=O)c3ccc4c(c3)CCCC(=O)N4)CC2)cc1	none (no result: HTT-AS act, HTT promoter inh, DRV1 agonist, OvCa metastasis)
COc1ccc(OC)c(NS(=O)(=O)c2ccc3c(c2)CCCN3C(=O)C2CCC2)c1	HTT promoter inh inconclusive
Cc1ccccc1NS(=O)(=O)c1ccc2[nH]c3c(c2c1)CCCCC3	NTMT1 inh inconclusive
COC(=O)C1=C(C)NC(COC(N)=O)=C(C(=O)OC(C)C)C1c1cccc(Cl)c1Cl (stereo not given)	DRV1 agonist 86, NTMT1 inh inconclusive (no result: OvCa metastasis)
CCn1cc(C(=O)N2CCN(c3cccc(C)c3C)CC2)c2cc(OC)c(OC)cc2c1=O	DRV1 agonist 76
Cc1ccc2nc3sc(C(=O)NCCN4CCOCC4)cc3cc2c1	none (no result: HTT-AS act, HTT promoter inh, DRV1 agonist, OvCa metastasis)
COc1cc(NC(=O)CCCOc2cc(=O)n(C)c3ccccc23)cc(OC)c1OC	none
CCC(C(=O)NC(=O)NC(C)=O)c1ccccc1 (stereo not given)	none (no result: OvCa metastasis)
CCOc1cc(C(=O)OCc2cc(=O)n3nc(C4CC4)sc3n2)cc(OCC)c1OCC	none
COc1ccc(-c2c(C)c3ccc(O)c(CN4CCCC(C)C4)c3oc2=O)cc1OC (stereo not given)	none
O=C(c1ccc(F)cc1)N1CCC(c2nc3ccccc3s2)CC1	HTT promoter inh inconclusive, DRV1 agonist 64
Cc1cc2ccccc2n1CCNC(=O)c1cccc(Br)c1	none
CC(C)OCCCNC(=O)c1ccc2c(=O)n(CCc3ccccc3)c(=O)[nH]c2c1	none
Cc1ccc(Cn2c(SCc3ccc(C(=O)N4CCCCC4)cc3)nc3ccncc32)cc1	HTT promoter inh 13µM
NC(=O)CC[C@@H](N)C(=O)O	none (no result: OvCa metastasis)
CCc1ccc(NC(=O)c2cc(-c3cccs3)on2)cc1	HTT-AS act inconclusive
Cc1cccc(N2CCN(c3ncnc4onc(-c5ccc(F)cc5)c34)CC2C)c1 (stereo not given)	HTT promoter inh inconclusive
CCc1ccc(NC(=O)CN(c2cc(C)cc(C)c2)S(=O)(=O)c2c(C)[nH]c(=O)[nH]c2=O)cc1	DRV1 agonist 76
Cc1ccc(C(=O)Nc2ccc(Br)cc2)cc1S(=O)(=O)N1CCOCC1	HTT promoter inh 20µM, DRV1 agonist inconclusive
CN1CCCN(C(=O)c2cccc(-c3ccc(/C=C4/C(=O)Nc5ccc(Cl)cc54)o3)c2)CC1	NTMT1 inh 11µM (no result: HTT-AS act, HTT promoter inh, DRV1 agonist, OvCa metastasis)
CC1=C(C(=O)OC2CCCC2)C(c2c(Cl)cccc2Cl)CC(=O)N1 (stereo not given)	HTT promoter inh inconclusive, DRV1 agonist 82
CCOc1ccc(NC(=O)c2ccc(F)c(S(=O)(=O)NCc3ccc4c(c3)OCO4)c2)cc1	HTT promoter inh inconclusive
CCc1oc2ccccc2c1C(=O)c1cc(Br)c(O)c(Br)c1	HTT promoter inh inconclusive, NTMT1 inh 79.4µM (no result: OvCa metastasis)
CCOC(=O)c1cc(-c2ccccc2)n(CC(=O)NC(C)c2ccccc2)c1C (stereo not given)	OvCa metastasis inconclusive
O=C(c1ccc(CSc2nc3ccncc3n2Cc2ccccc2F)cc1)N1CCCCCC1	none
Cn1c(SCc2ccc(F)cc2)nc2ccc(C(=O)NCc3ccc(Cl)cc3)cc21	HTT promoter inh inconclusive
CCOc1ccc(NS(=O)(=O)c2ccc(NC(=O)N3CCCC3)cc2)cc1	DRV1 agonist 65
Fc1ccc(Nc2nc3nonc3nc2Nc2cccc(C(F)(F)F)c2)cc1	HTT promoter inh 1.3µM
COc1cc(-n2c(=O)c3ccccc3n(Cc3cccc(Cl)c3)c2=O)cc(OC)c1OC	NTMT1 inh 89µM

Screening data deposited in PubChem BioAssay by National Center for Advancing Translational Sciences (NCATS).
